Screening results deposited in PubChem by The Scripps Research Institute Molecular Screening Center.
DAX1 inh-1 = inhibits human nuclear receptor DAX1; inhibition, % at 6.75 µM; P51843; AID 504766; 340,000 compounds, 0.99% hits; HEK293 Gal4-DAX1 luciferase reporter, luminescence;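 active = inhibition above the mean over all tested compounds plus 3 SD, cut at about 4.2% in these data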;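 also: inhibition shows as a rise in luminescence from relieved DAX1 repression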
Target sequence (P51843 207-470 limits assumed): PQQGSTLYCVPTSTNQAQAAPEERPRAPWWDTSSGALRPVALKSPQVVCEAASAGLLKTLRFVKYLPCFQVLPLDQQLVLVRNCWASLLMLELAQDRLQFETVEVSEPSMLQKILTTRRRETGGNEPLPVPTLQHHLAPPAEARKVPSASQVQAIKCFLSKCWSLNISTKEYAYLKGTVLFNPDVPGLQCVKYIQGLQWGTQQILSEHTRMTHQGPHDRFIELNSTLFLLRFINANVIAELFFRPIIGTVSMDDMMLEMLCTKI
hcDAF12 agonist = activates DAF-12 receptor from parasite H. contortus; HEK293 hcDAF-12 lit1-tk-luc reporter, luminescence; 0% DMSO, 100% Δ7-dafachronic acid; activation, % at 6.8 µM; 370,000 compounds, 1.4% hits; AID 652067;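 active = activation above the mean of all tested compounds plus 3 SD, cut at about 5.5% in these data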
DAX1 inh-2 = inhibitors of DAX1 repression of SF-1 activated StAR promoter; AID 652010; inhibition, % at 6.8 µM; HEK293T StAR-luciferase reporter, SF-1/DAX-1 repression relief; 370,000 compounds, 1.1% hits;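 active = inhibition above the mean over all tested compounds plus 3 SD, cut at about 3.6% in these data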;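 also: higher inhibition means more luminescence from relief of DAX-1 repression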
ssDAF12 agonist = activators of S. stercoralis DAF-12 nuclear receptor; HEK293 ssDAF-12/GRIP1 lit1-tk-luc reporter, luminescence; % of 3 µM dafachronic acid response; activation, % at 6.8 µM; 370,000 compounds, 1% hits;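 active = activation above the mean over all tested compounds plus 3 SD, cut at about 0.9% in these data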
hgDAF12 agonist = hgDAF-12 agonism, primary luciferase screen. HEK293 GAL4-hgDAF12 UAS-luciferase reporter, agonist luminescence; normalized to butyrate control. activation, % at 6.8 µM. 370,000 compounds, 1.8% hits;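 active = activation above a cutoff set at the mean of all screened compounds plus 3 SD, cut at about 10% in these data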
Of the large screens only hits and unclear results are named; the others gave an inactive call. The list is not random: actives were taken first. Their share in the collection is about 4.1%.

CC(=O)Nc1cccc(NC(=O)CSc2nc3c(=O)n(C)c(=O)n(C)c3n2C)c1	none
O=C(C[C@H]1CC[C@@H]2[C@H](COC[C@@H](O)CN2Cc2cccc(F)c2)O1)NCC1CCCCC1	none (no result: DAX1 inh-1)
O=C(Nc1ccc2nsnc2c1)NC1CCCCC1	hgDAF12 agonist 11.9
CC1=NN(c2ccccc2)C(=O)C1C(=O)C(=O)Nc1ccc(F)cc1 (stereo unspecified)	DAX1 inh-2 4.3, hgDAF12 agonist 11
CN(C(=O)COC(=O)CSc1ccc([N+](=O)[O-])cc1)C1CCS(=O)(=O)C1 (stereo unspecified)	ssDAF12 agonist 1.5
Fc1ccccc1Nc1nc2ccccc2n2nnnc12	ssDAF12 agonist 1.1
O=c1c(OC2OC(CO)C(O)C(O)C2OC2OC(CO)C(O)C(O)C2O)c(-c2ccc(O)cc2)oc2cc(O)cc(O)c12 (stereo unspecified)	DAX1 inh-1 4.6
Cn1c(N)c(C(=O)COC(=O)CNS(=O)(=O)c2ccc(Cl)c(Cl)c2)c(=O)n(C)c1=O	none
CC(O)CNc1nc2sc3c(c2c(=O)n1CCc1ccccc1)CCCCC3 (stereo unspecified)	DAX1 inh-1 6.5
N#Cc1ccccc1OCC(=O)OCC(=O)c1c[nH]c2ccccc12	DAX1 inh-2 4.1
Cc1nc(-c2ccc(NC(=O)c3ccco3)cc2)cs1	none
CC(C)CNC(=O)OCc1cn(Cc2ccccc2)nn1	none (no result: DAX1 inh-1)
COc1ccc(CCNC(=O)c2cc(-c3cccs3)on2)cc1OC	none (no result: hcDAF12 agonist, DAX1 inh-2, ssDAF12 agonist, hgDAF12 agonist)
O=C(CSCc1ccc(Cl)cc1)Nc1ccc(Br)cc1C(=O)O	none
N/C(=N\OC(=O)c1ccc(Cl)c(Cl)c1)c1ccccn1	DAX1 inh-2 4.2, hgDAF12 agonist 10.7
COc1ccc(C(=O)CC(Sc2ccccc2N)c2ccc(OC)cc2)cc1 (stereo unspecified)	DAX1 inh-2 4.1
Cc1ccc(CN2CCN(/N=C/c3ccccc3)CC2)cc1	DAX1 inh-1 7.7
O=C(O)c1ccc(C#Cc2cccc(F)c2)cn1	none (no result: DAX1 inh-1)
CN(N=Nc1ccc([N+](=O)[O-])cc1)c1ccccc1	ssDAF12 agonist 6.2
C=CCNc1nc(Nc2ccc(OC)cc2)nc(OC)n1	none
COc1ccc(C(=O)CC(=O)c2ccc(C(C)(C)C)cc2)cc1	none
Cc1cc(NC(=O)c2ccc(Cl)c(S(=O)(=O)N3CCCCC3)c2)no1	none
Cc1ccccc1NC(=S)NCCc1c[nH]c2ccccc12	hcDAF12 agonist 6.0
COc1cccc(N2CC(C(=O)Nc3nnc(SCCC4OCCO4)s3)CC2=O)c1 (stereo unspecified)	none
Cc1ccc2nc(-c3cccc(Cl)c3)c(Cc3cccc(Cl)c3)n2c1	none (no result: DAX1 inh-1)
CC#CC[N+](C)(CC#CC)CC(=O)c1ccccc1	none
Cc1ccc(N2CC(=O)N(NC(=O)CN3CCN(c4ccccc4)CC3)CC2=O)cc1	none
COc1ccccc1OCc1cc(C(=O)N2CC3C[C@@H]4CC2C[C@H](C3)C4)no1	DAX1 inh-2 3.7, hgDAF12 agonist 12
O=C(Nc1cc(Br)ccc1O)c1cc(-c2ccc3c(c2)OCO3)on1	DAX1 inh-1 5.7
Cc1cc(O)c(NC(=O)c2ccc(Br)o2)cc1C	hcDAF12 agonist 5.8, ssDAF12 agonist 2.1, hgDAF12 agonist 13
O=C(Nc1ccc2c(c1)OCCO2)c1cccc(Cl)c1Cl	hgDAF12 agonist 12
COc1ccc(S[C@]2(C(=O)N3CCN(C(C)=O)CC3)CC(=O)N(C(=O)/C=C/c3ccccc3)[C@@H]2c2ccc(OC)cc2)cc1	none (no result: DAX1 inh-1)
CCOC(=O)Cc1c(-c2cccc(Br)c2)nc2c3ccccc3ccn12	hcDAF12 agonist 6.1, ssDAF12 agonist 1.4 (no result: DAX1 inh-1)
Cc1ccc2c(c1)c1c3n2CCN(CC#N)C3CCC1 (stereo unspecified)	DAX1 inh-1 6.5
O=C(CC1NCCc2ccccc21)Nc1ccc(Oc2ccccc2)cc1 (stereo unspecified)	none
O=C(NNc1nc2c(F)cc(F)cc2s1)C1=COCCO1	DAX1 inh-1 5.6
Cn1c(SCc2cccc([N+](=O)[O-])c2)nc2c(c1=O)SCC2	none
CSCCC(C(=O)NC1CCCC1)n1c(C2CC2)nc2ccccc21 (stereo unspecified)	none (no result: DAX1 inh-1)
Cc1ccc(N=Nc2c(C)[nH]n(C(N)=S)c2=O)cc1	ssDAF12 agonist 1.0
